Assay results: PubChem BioAssay AID504339 (National Center for Advancing Translational Sciences (NCATS), 2011)
Out of some 390,000 compounds screened, about 17,000 (4.4%) were called active. About 8% were inconclusive and are not listed. The sample holds actives, similar compounds and a random draw of the others, so the mix is not that of the screen. Unmarked numbers belong to inactive results. Calls come from the whole dose curve; as a rule, active = well fitted inhibition curve with a large enough effect; inconclusive = small, poorly fitted or top-dose-only effect; inactive = no such curve, though single readings can be large or run the other way.

The compounds below were run against Lysine-specific demethylase 4A (Homo sapiens) (UniProt O75164) (assay: qHTS Assay for Inhibitors of JMJD2A-Tudor Domain). Details: AlphaScreen JMJD2A-Tudor / H3K4me3 peptide binding; series mostly up to 114 µM; activity change, negative = inhibition: at the top concentration.
Description: JMJD2A is a jumonji-domain-containing lysine demethylase that uses Fe(II) together with 2-OG to effect oxidative demethylation of histones. Methylation is one of many […] modification that affect epigenetic transcription. […] It is proposed that the functions of JmjD2A binding to the histones, is to maintain marks after they are installed and to spread the modifications by […], establishing a self-propagating cycle for rapid methylation over a large area of chromatin. […] Thus, small molecule targeting of the JMJD2A-tudor domain interaction with its target methylhistone mark is expected to enable sophisticated experiments probing the fine regulatory pathways leading to selective demethylation of a given methyllysine locus based on the methylation state of adjacent histone marks. A quantitative high throughput AlphaScreen has been developed to identify small molecule inhibitors based on a protocol published by NCGC and SGC [4].
Although AlphaScreen has significant advantages with its utility in a variety of epigenetic target assays, the primary screening data provided in this deposition should be used with caution due to the prevalence of screening artifacts. The top compound concentration tested was high (>100uM) in this assay, which increases number of actives and potential artifacts. An AlphaScreen counterscreen is highly recommended to be run against any putative actives to eliminate non-specific artifacts. Alternatively, one can use other AlphaScreen assays in PubChem to filter out promiscuous hits.
[1] Lee, J. et al. Distinct binding modes specify the recognition of methylated histone H3K4 and H4K20 by JMJD2A-tudor. Nat Struct Mol Biol. 15(1); 109-11. 2008. PMID: 18084306
[2] Yasgar, et al. Compound Management for Quantitative High-Throughput Screening. JALA. 2008 Apr;13(2):79-89. PMID: 18496600
[3] Inglese, et al. Quantitative high-throughput screening: a titration-based approach that efficiently identifies biological activities in large chemical libraries. Proc Natl Acad Sci. 1;103(31):11473-8. 2006. PMID: 16864780
[4] Quinn et al. A homogeneous method for investigation of methyl-dependent protein-protein interactions in epigenetics. Nucleic Acids Res., 38(2):e11. 2010. PMID: […]
[5] Baell,Holloway. New substructure filters for removal of pan assay interference compounds (PAINS) from screening libraries and for their exclusion in bioassays. J Med Chem. 53(7):2719-40. 2010. PMID: 20131845
NIH Molecular Libraries Probe Production Network [MLPCN]
NIH Chemical Genomics Center [NCGC]
Structural Genomics Consortium (SGC)
To each well of a 1,536w plate, 2ul of JMJD2A-Tudor (final 100nM) and 1ul biotinylated histone peptide methylated at Lys4 [b-H3(1-18)K4me3] (final 50nM) were added in 1x PBS buffer, pH 7.4, containing 0.01% Tween-20, using a nanoliter dispenser. Formation of a protein-peptide complex proceeded at room temperature for 30 min. A Kalypsys pin-tool transferred 23nl of library compound solution in DMSO to each well. Following a 30 min incubation of the protein-peptide complex with compounds at room temperature, a mixture of 40 µg/mL each streptavidin-coated donor and nickel chelate acceptor AlphaScreen beads (final 10 µg/mL) was added in a 1ul dispense for a final volume of 4ul, followed by a brief centrifugation (1000 rpm, 1 min). Plates were incubated protected from the light for 20 min at room temperature. Microplates were then read on an EnVision multilabel plate reader using the 1,536 plate HTS AlphaScreen aperture (excitation time 80 ms, measurement time 240 ms).
% is set by controls: 0 for no effect and ±100 for the full control effect; potency is the fitted concentration of half-maximal effect.
Note: nearly all actives have a fitted effect of over 50% in size.

Lysine-specific demethylase 4A (Homo sapiens), sequence (O75164 whole entry, looked up, the tested form may be a part): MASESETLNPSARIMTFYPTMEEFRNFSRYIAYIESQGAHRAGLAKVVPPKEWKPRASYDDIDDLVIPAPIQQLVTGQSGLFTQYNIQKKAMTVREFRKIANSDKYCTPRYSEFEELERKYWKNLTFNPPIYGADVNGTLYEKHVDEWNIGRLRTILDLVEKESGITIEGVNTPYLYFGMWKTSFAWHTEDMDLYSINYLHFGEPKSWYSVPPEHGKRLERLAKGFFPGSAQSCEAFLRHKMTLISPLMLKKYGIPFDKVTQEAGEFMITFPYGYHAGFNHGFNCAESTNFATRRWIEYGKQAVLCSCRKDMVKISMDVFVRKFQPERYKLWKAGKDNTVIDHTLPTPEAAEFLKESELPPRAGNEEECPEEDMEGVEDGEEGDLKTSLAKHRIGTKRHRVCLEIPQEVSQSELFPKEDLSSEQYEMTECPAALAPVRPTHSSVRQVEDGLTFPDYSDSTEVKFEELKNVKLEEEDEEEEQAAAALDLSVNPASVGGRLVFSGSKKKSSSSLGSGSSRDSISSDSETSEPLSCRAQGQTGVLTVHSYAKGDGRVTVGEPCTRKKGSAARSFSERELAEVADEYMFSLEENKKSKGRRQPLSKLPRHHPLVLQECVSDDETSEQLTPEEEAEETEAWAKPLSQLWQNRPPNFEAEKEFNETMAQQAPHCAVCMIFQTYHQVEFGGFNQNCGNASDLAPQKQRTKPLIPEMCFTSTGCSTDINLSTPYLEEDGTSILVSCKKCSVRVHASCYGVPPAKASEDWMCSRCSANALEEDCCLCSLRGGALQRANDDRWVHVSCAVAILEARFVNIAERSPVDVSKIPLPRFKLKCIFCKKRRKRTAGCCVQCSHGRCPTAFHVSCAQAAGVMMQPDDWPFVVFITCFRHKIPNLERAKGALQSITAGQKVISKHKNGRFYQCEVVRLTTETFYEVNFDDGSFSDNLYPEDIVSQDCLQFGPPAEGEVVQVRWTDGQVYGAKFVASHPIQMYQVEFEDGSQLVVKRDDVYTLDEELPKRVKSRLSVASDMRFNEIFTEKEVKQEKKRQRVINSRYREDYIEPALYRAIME

Row | Compound | activity change, negative = inhibition | Potency
1 | CCc1ccc(CNC(=O)c2cc3c(=O)n(CC)c4ccccc4c3s2)cc1 | -7.41% | 
2 | Cn1nnnc1SCCNCc1ccc(Cl)c(Cl)c1 | -11.6% | 
3 | Cc1cc(-c2n[nH]c(=S)n2/N=C/C(Br)=C/c2ccccc2)n[nH]1 |  | 56.2 µM (active)
4 | COc1ccc(N2CCN(C(=O)CSc3nc4cc(OC)c(OC)cc4cc3C#N)CC2)cc1 |  | 56.2 µM (active)
5 | CCN1CCN(CCCNC(=O)c2ccc3c(c2)sc2nc(-c4ccc(OC)cc4)cn23)CC1 | -23.7% | 
6 | CCC(C)(C)NC(=O)C(c1cccc(OC)c1OC)N(CC(C)C)C(=O)CCC(=O)Nc1cc(C)on1 (stereo unspecified) |  | 11.2 µM (active)
7 | Cc1nnc(SCC2=C(C(=O)O)N3C(=O)C(NC(=O)Cn4nc(C)c(Cl)c4C)C3SC2)s1 (stereo unspecified) | -6.9% | 
8 | C=CCC(Nc1ccccc1)c1cccc(OC)c1OC (stereo unspecified) | 28.4% | 
9 | COc1ccc(/C=N/N=C2/C(=O)Nc3ccccc32)cc1O | -12.8% [at 11.4 µM] | 
10 | Cc1ccc(C)c(N2CCN(C(=O)CCc3c(C)nc4c(c3C)c(=O)n(C)c(=O)n4C)CC2)c1 | -7.41% | 
11 | Cc1ccc(C)c(NC(=S)NCC(c2cccnc2)N2CCOCC2)c1 (stereo unspecified) | -11.5% | 
12 | CCC(=O)Nc1cccc(C(=O)OCc2cc(=O)n3nc(CC)sc3n2)c1 | -3.97% | 
13 | CCOC(=O)NN1C(=O)c2ccccc2NC1c1cccc(O)c1 (stereo unspecified) | -2.14% | 
14 | COc1ccc(-c2cn3c(n2)sc2cc(C(=O)Nc4ccc(F)cc4)ccc23)cc1 | -8.22% | 
15 | O=C(CC(c1cccs1)N1Cc2ccccc2C1=O)Nc1ccc(F)c(F)c1 (stereo unspecified) | -6.41% | 
16 | CCCCNC(=O)c1ccc2c(c1)NC(=O)C(C(C)C)N2 (stereo unspecified) | -9.9% | 
17 | O=C(CCc1n[nH]c(=O)[nH]c1=O)N/N=C/c1ccc(Br)o1 | -13.1% | 
18 | Cc1ccc2nc3c(cc(C(=O)NC4CCCCC4)c(=N)n3C(C)C)c(=O)n2c1 | -7.61% | 
19 | CCCCOc1ccc(C(=O)Nc2cccc(-c3nc4ccccc4o3)c2C)cc1 | -13.1% | 
20 | N#CN1CCC(NC(=O)c2ccc(F)cc2)CC1 | -14.4% | 
21 | CCOc1ccccc1N(CC)C(=O)c1cc2ccc3cccnc3c2[nH]1 | -20.1% | 
22 | O=C(Nc1nc2c(s1)CCCC2)c1ccccc1F | -14.9% | 
23 | O=C(C1CCN(Cc2ccc(Cl)cc2)CC1)N1CCN(Cc2ccc3c(c2)OCO3)CC1 |  | 2.51 µM (active)
24 | O=C(CSc1nnc(COc2ccc(Cl)cc2)n1Cc1ccco1)N1CCNC1=O | -15.4% | 
25 | Cc1ncc(CO)c(/C=N/NC(=O)c2cccc(S(=O)(=O)N3CCCC3)c2)c1O |  | 22.4 µM (active)
26 | CCOC(=O)C1CCN(S(=O)(=O)c2cc(F)ccc2OC)CC1 | -5.63% | 

Row | Compound | activity change, negative = inhibition | Potency
27 | COc1ccc(C(=O)N2CCC(c3nc4ccccc4o3)CC2)cc1 | -8.61% | 
28 | COc1ccccc1CNC(=O)c1ccc(CS(=O)c2ccccc2Cl)o1 (stereo unspecified) | 8.79% | 
29 | C/C(=N\NC(=O)c1ccccc1F)c1ccccn1 |  | 35.5 µM (active)
30 | CCOc1ccc(NCCC(=O)c2ccc3c(c2)OCO3)cc1 |  | 39.8 µM (active)
31 | Cc1cccc(C(=O)N2CCc3cc(CNC(=O)Cc4ccc(F)cc4)ccc32)c1 | -23.3% | 
32 | COc1ccc(N2CCC(CNC(=S)Nc3c(C)cccc3C)C2)cc1 (stereo unspecified) |  | 39.8 µM (active)
33 | CC(OC(=O)CN1C(=O)COc2ccccc21)C(=O)NCc1ccc(F)cc1 (stereo unspecified) | -2.76% | 
34 | Cc1cc(C)cc(C(=O)N2CCN=C2SCc2ccc([N+](=O)[O-])cc2)c1 | -25.3% | 
35 | Cc1cccc(N2CCN(C(=O)c3ccc(Nc4nc5ccccc5n5nnnc45)cc3)CC2)c1C | -9.59% | 
36 | CCOc1ccc(Nc2nc3c(S(=O)(=O)c4cccc(Cl)c4)nnn3c3ccsc23)cc1 | -8.06% | 
37 | CCc1nn(CC(=O)Nc2cc(C)cc(C)c2)c(=O)c2cc3sccc3n12 | -14.9% | 
38 | COc1ccc(COCC(O)CN2CCC(C(N)=O)CC2)cc1 (stereo unspecified) | 1.99% | 
39 | Cc1ccc(NC(=O)Cc2ccc(NC(=O)N3CCCCc4ccccc43)cc2)cc1 | -23% | 
40 | O=C(CSCc1cnn(-c2ccccc2)c1-n1cccc1)NCc1ccc(Cl)cc1 | -6.62% | 
41 | Nc1ccc(Nc2ccccc2)cc1 |  | 39.8 µM (active)
42 | CCN1/C(=C\c2ccc3ccccc3[n+]2CC)Sc2cc(C)ccc21 |  | 20 µM (active)
43 | O=C(Nc1cc(C(F)(F)F)ccc1Cl)c1cc2nc(-c3ccc4c(c3)OCO4)cc(C(F)(F)F)n2n1 | 0% | 
44 | O=C(CSc1nccn1Cc1ccc(F)cc1)NCc1ccccc1 | -8.06% | 
45 | COc1cc(NC(=O)c2nn(-c3ccc(C)cc3)c(=O)c3c2c2ccccc2n3C)cc(OC)c1OC | -17% | 
46 | COCCn1c(CCC(=O)Nc2cc(C)ccc2C)nc2cccnc21 | -15.1% | 
47 | Cn1c(=O)cc(OCC(=O)N2CCN(c3ccccc3)CC2)c2ccccc21 | -10.8% | 
48 | Cc1ccccc1-c1n[nH]c(=S)n1C |  | 7.08 µM (active)
49 | Cc1cccc(NC(=O)CSc2nnc(CNC(=O)c3cccc(C)c3)n2-c2ccccc2)c1 | -19.5% | 
50 | COCCNC(=O)CSc1nc(-c2ccccc2)[nH]c1-c1ccc(C)cc1 | -23.3% | 
51 | Cc1ccc(NC(=S)N(Cc2ccco2)C(C)c2cccs2)cc1 (stereo unspecified) | -7.04% | 
